Reference: PubChem BioAssay (NCI)
The panel holds about 83,000 compounds, 20% with a hit somewhere; the sample as a whole holds those more often.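 Percent growth is the endpoint: 0 to 100 indicates growth inhibition (40 means 60% inhibition), 0 means no net growth, and negative values indicate cell death.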 A number with no mark means an inactive call. The source made the active and inactive calls. How the source made its calls: active means growth percent below 10; inactive means the rest.

Columns and labels:
Experiment in all cases: NCI-60 one-dose screen, 48 h (100 = growth as untreated, 0 = no growth, -100 = all killed)
Conditions in all cases: 10 µM unless noted
NCI-H23 lung = system: NCI-H23 lung
NCI-H226 lung = system: NCI-H226 lung
NCI-H322M lung = system: NCI-H322M lung
HOP-62 NSCLC = system: HOP-62 NSCLC
NCI-H460 lung = system: NCI-H460 lung
HOP-92 NSCLC = system: HOP-92 NSCLC
NCI-H522 lung = system: NCI-H522 lung
A549/ATCC NSCLC = system: A549/ATCC NSCLC
786-0 renal = system: 786-0 renal
COLO 205 colon = system: COLO 205 colon

Row | SMILES | growth (NCI-H23 lung) | growth (NCI-H226 lung) | growth (NCI-H322M lung) | growth (HOP-62 NSCLC) | growth (NCI-H460 lung) | growth (HOP-92 NSCLC) | growth (NCI-H522 lung) | growth (A549/ATCC NSCLC) | growth (786-0 renal) | growth (COLO 205 colon)
1 | N#Cc1nc(-c2ccccc2)oc1N1CCC(C2(C(F)(F)F)N=N2)CC1 | 91.6% | 97% | 107% | 113% | 102% | 90.1% | 96.8% | 99.8% | 101% | 103%
2 | CCc1cc(OC(=O)N2CCN(CCC(C)(COC(C)(C)C)COC(C)(C)C)CC2)ccc1Nc1cc(-c2ccc(-n3cccn3)cc2)[nH]n1 | 83.9% | 67.1% | 101% | 91.7% | 74.4% | 73.1% | 80.7% | 81.1% | 85.8% | 80.8%
3 | COc1ccc2[nH]cc(/C=N/Nc3ccnc4cc(Cl)ccc34)c2c1 | -91.8% (active) | -78.7% (active) | -100% (active) | -56.7% (active) | -78.1% (active) | -91.6% (active) | -62.4% (active) | -49.2% (active) | -92.3% (active) | -56.7% (active)
4 | CC(=O)N(O)CCCCCNC(=O)CCC(=O)N(O)CCCCCNC(=O)CCC(=O)N(O)CCCCCN(CCCCCCCCCC[P+](c1ccccc1)(c1ccccc1)c1ccccc1)CCCCCCCCCC[P+](c1ccccc1)(c1ccccc1)c1ccccc1 | -16.5% (active) | -6.05% (active) | -28.9% (active) | 7.35% (active) | -12.4% (active) | -18.4% (active) | -18.8% (active) | 9% (active) | 21.5% | -43.4% (active)
5 | CC1=C(C)C(=O)C(Nc2ccc(C)cc2)=C(Br)C1=O | 87.7% | 86.5% | 104% | 83.2% | 102% | -35.8% (active) | 96.1% | 100% | 106% | 124%
6 | O=C1/C(=C/c2cc(F)cc(F)c2)Cc2cc3c(cc21)OCO3 | 62.3% | 52.2% | 41.5% | 58% | 30.3% | 63.4% | 1.49% (active) | 59.8% | 61% | -15.2% (active)
7 | Cc1cc(=O)oc2cc(OCCCOc3ccc(/C=C/C(=O)Nc4ccc(Br)cc4)cc3)ccc12 | 67.8% | 77.4% | 94.9% | 85.2% | 9.24% (active) | 53.5% | 80% | 92.2% | 61.7% | 97.7%
8 | CN1CCN(c2ccc(Nc3nc(NCCCNS(=O)(=O)c4ccc(F)cc4)c4sccc4n3)cc2)CC1 | 87% | 99.4% | 87.6% | 91.5% | 72% | 37.8% | 71% | 77.9% | 3.97% (active) | 50.5%
9 | Cn1cc(-c2nn3cc(-c4ccncc4)nc3s2)c2cc(F)ccc21 | 82% | 83.5% | 87.9% | 79.6% | 65.8% | 49.2% | 86.9% | 94.9% | 89.6% | 55%
10 | COc1ccc(N2CCN(C3=C(Cl)C(=O)c4ncccc4C3=O)CC2)cc1 | 55.9% | 94% | 97.2% | 85.4% | 52.7% | 96.2% | -9.71% (active) | 96% | 107% | 30.5%
11 | C[C@H]1OCC2(CCN(c3cnc(C(=O)Nc4cc(F)cc5cccnc45)cn3)CC2)[C@H]1N | 75.3% | 80% | 81.4% | 84.1% | 89.1% | 34.7% | 31.6% | 77.3% | 60.1% | 13.3%
12 | CCOc1cccc(/C(N)=N/C(N)=N/c2nc3ccccc3s2)c1 | 66.4% | 78.6% | 91% | -38.7% (active) | 70.4% | 105% | 94.3% | -20% (active) | 105% | 113%
13 | Cc1ccc(NC(=O)Nc2nc3ccc([N+](=O)[O-])cc3s2)cc1 | -4.55% (active) | 6.4% (active) | 4.58% (active) | -4.29% (active) | 3.09% (active) | -33% (active) | -10.6% (active) | 4.97% (active) | 8.32% (active) | 48.8%
14 | COc1ccccc1/C=C1\Oc2ccc(O)c(O)c2C1=O | 93.2% | 110% | 102% | 99.9% | 101% | 103% | 89.1% | 101% | 94.1% | 116%
15 | NCCNC(=O)c1cccc(COc2ccccc2NC(=O)c2cc(Br)c(Br)[nH]2)c1 | 84.1% | 95.4% | 99.7% | 105% | 99.4% | 107% | 93.2% | 96.7% | 78.9% | 110%
16 | O=C(CCCCCCNC(=O)C(O)(O)C(F)(F)F)Nc1nc2ccccc2s1 | 3.62% (active) | 25.4% | 8.24% (active) | 0.982% (active) | 8.87% (active) | -5.22% (active) | -35.8% (active) | 4.79% (active) | 20.3% | -68.5% (active)
17 | CC/C(=C(/c1ccc(Cl)cc1)c1ccc(OCCN)cc1)c1ccccc1 | 96% | 105% | 108% | 116% | 60.2% | 103% | 98.1% | 86.2% | 87.9% | 18%
18 | COc1ccc(C2c3[nH]c4ccc(Cl)cc4c3CCN2c2oc(CO)nc2C#N)cc1 (stereo not given) | 69.9% | 60% | 70.4% | 53.5% | 22.9% | 53.3% | 31.7% | 38.1% | 64.6% | 40.5%
19 | O=C(CSc1nc2ccccc2c(=O)n1-c1ccccc1)N/N=C/c1ccc(Oc2ccc(Br)cc2)cc1 | 49.9% | 77.6% | 86.8% | 63.9% | 28% | 73% | 48.5% | 42.2% | 46% | 44.4%
20 | O=S(=O)(Oc1ccc(-c2cn3ccoc3n2)cc1)C1CCCCC1 | 102% | 86.7% | 101% | 105% | 100% | 99.9% | 87.9% | 99.4% | 100% | 103%
21 | CCOC(=O)C1=C(C)NC(C)=C(C(=O)OCc2ccccc2)C1c1cccc(C#N)c1 (stereo not given) | 62.5% | 58.4% | 69% | 45.6% | 22.1% | 50.5% | 9.38% (active) | 34.1% | 36.2% | 34.5%
22 | O=C(CSc1nnc(-c2cccs2)n1-c1ccccc1)Nc1ccccc1F | 90.8% | 96.3% | 103% | 76.9% | 96.6% | 93% | 55% | 89.6% | 99.4% | 70.8%
23 | O=C(/C=C/c1cccc(C(F)(F)F)c1)Nc1cccc(C(F)(F)F)c1 | 33.1% | 64.2% | 79.9% | 58.4% | 13.9% | 7.77% (active) | 33.8% | 39% | 76.4% | 38.4%
24 | Cc1ccc(C(=O)CSc2nnc(-c3ccc(-c4ccc(Cl)cc4)nc3C)o2)cc1 | 93% | 88.6% | 95.8% | 92.5% | 107% | 88% | 91.7% | 106% | 104% | 117%
25 | Clc1cccc(/C=N/Nc2nc(N/N=C/c3cccc(Cl)c3)nc(N3CCOCC3)n2)c1 | 70.6% | 60.4% | 53.8% | 110% | 78.2% | 65.4% | 13.9% | 46.6% | 30.6% | 36.9%
26 | Oc1[nH]c2ccc(Cl)cc2c1N=Nc1nc(N=Nc2c(O)[nH]c3ccc(Cl)cc23)nc(N2CCCCC2)n1 | 27.3% | 63.4% | 59.4% | 94% | 78% | 125% | 45.2% | 60.4% | 66% | 66.6%
27 | CCCCSC1=C(Cl)CN(c2ccccc2)C1=O | 102% | 102% | 101% | 111% | 104% | 95.7% | -9.23% (active) | 104% | 108% | 125%
